Consider seven compounds from PubChem BioAssay (NCI).

Among the test systems are HCT-15 colon; HT29 colon; SNB-75 CNS; SNB-19 CNS; U251 CNS; PC-3 prostate; SK-MEL-5 melanoma; UACC-62 melanoma; LOX IMVI melanoma; SK-MEL-28 melanoma; SK-MEL-2 melanoma; EKVX NSCLC; SN12C renal; UO-31 renal; TK-10 renal; ACHN renal; CAKI-1 renal; A498 renal; CCRF-CEM leukemia; MOLT-4 leukemia.
Holding throughout (assay): NCI-60 one-dose screen, 48 h (100 = growth as untreated, 0 = no growth, -100 = all killed)
Holding throughout (conditions): 10 µM

The panel holds about 83,000 compounds, 20% with a hit somewhere; the sample as a whole holds those more often.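 Interpretation: 100, growth as untreated; towards 0, rising growth inhibition; 0, no net growth; 0 to -100, cell death. Compounds scoring below 10 were considered active.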 Values without a mark were called inactive. Calls of active or inactive are those of the source.

For the compound `Brc1ccc(/C=C/c2n(Cc3ccc4ccccc4c3)c3ccccc3[n+]2Cc2ccc3ccccc3c2)cc1`, the growth in the test with HCT-15 colon is 7.22% (active); with HT29 colon, -87% (active); with SNB-75 CNS, -84.3% (active); in the test with SNB-19 CNS it was -45.9% (active); in the test with U251 CNS it was -88.9% (active); with PC-3 prostate, -79.1% (active). The growth in the test on SK-MEL-5 melanoma is -99.2% (active); in the test with UACC-62 melanoma it was -81.9% (active); in the test on LOX IMVI melanoma, -100% (active); in the test on SK-MEL-28 melanoma, -93.1% (active); in the test with SK-MEL-2 melanoma, -88.9% (active); in the test with EKVX NSCLC it was -81.6% (active). The growth with SN12C renal is -58.9% (active); with UO-31 renal, 44.6%; in the test on TK-10 renal, -63.2% (active); in the test with ACHN renal, -31.6% (active); in the test on CAKI-1 renal, -29.9% (active); with A498 renal it was 54.9%. Moreover, the growth was -14.2% (active) in the test with CCRF-CEM leukemia and -7.46% (active) in the test with MOLT-4 leukemia.

For `CC1=C2C(=C[C@@](C)(COCOCCCl)[C@@H]2O)C(=O)[C@](C)(O)C12CC2`, the growth in the test on HCT-15 colon is -38.9% (active); with HT29 colon it was -11.9% (active); in the test on SNB-75 CNS it was -53.2% (active); in the test on SNB-19 CNS it was -24.4% (active); with U251 CNS, 1.56% (active); with PC-3 prostate, 0.191% (active). For the same compound, the growth in the test on SK-MEL-5 melanoma is -62.3% (active); in the test with UACC-62 melanoma it was -87% (active); in the test with LOX IMVI melanoma, -82.2% (active); in the test on SK-MEL-28 melanoma, -82.7% (active); in the test with SK-MEL-2 melanoma, -100% (active); in the test with EKVX NSCLC, -62.1% (active). In addition, the growth is -63% (active) in the test on SN12C renal; -44.1% (active) in the test with UO-31 renal; -1.02% (active) in the test with TK-10 renal; -48% (active) in the test on ACHN renal; -14.7% (active) in the test with CAKI-1 renal; -31.5% (active) with A498 renal. For the same compound, the growth in the test with CCRF-CEM leukemia was 3.19% (active); in the test with MOLT-4 leukemia it was -12.4% (active).

On to `Cc1noc2c(Cc3ccccc3)nn(CC(=O)N/N=C/c3ccc(F)cc3)c(=O)c12`, for which the growth with HCT-15 colon is 94.1%; in the test on HT29 colon, 94.8%; in the test with SNB-75 CNS it was 9.02% (active); in the test on SNB-19 CNS, 32.4%; with U251 CNS, 42.8%; in the test with PC-3 prostate it was 65.6%. The growth with SK-MEL-5 melanoma is 76%; in the test with UACC-62 melanoma, 94%; in the test on LOX IMVI melanoma it was 36.3%; with SK-MEL-28 melanoma, 90.4%; in the test on SK-MEL-2 melanoma, 73.7%; in the test with EKVX NSCLC, 70.8%. Moreover, the growth in the test on SN12C renal was 25.6%; with UO-31 renal, 5.87% (active); with TK-10 renal, 59.2%; in the test on ACHN renal it was 9.34% (active); in the test on CAKI-1 renal, 33.2%; in the test with A498 renal, -20% (active). For the same compound, the growth is 100% with CCRF-CEM leukemia and 106% in the test with MOLT-4 leukemia.

In the case of `COc1ccsc1/C=N/NC(=O)c1[nH]c2ccc(Br)cc2c1-c1ccccc1`, the growth with HCT-15 colon was 1.32% (active); in the test with HT29 colon it was -12.2% (active); in the test on SNB-75 CNS, 20.1%; in the test with SNB-19 CNS, 21.8%; with U251 CNS, 6.55% (active); in the test on PC-3 prostate, 5.35% (active). Also, the growth in the test with SK-MEL-5 melanoma is -47.3% (active); in the test with UACC-62 melanoma, 9.1% (active); with LOX IMVI melanoma, -18% (active); in the test on SK-MEL-28 melanoma, 30.8%; in the test with SK-MEL-2 melanoma, 20.7%; in the test on EKVX NSCLC, 15.2%. The growth in the test with SN12C renal was -3.76% (active); with UO-31 renal, 11.4%; in the test on TK-10 renal, 16.1%; in the test on ACHN renal, -0.91% (active); in the test on CAKI-1 renal, 3.46% (active); in the test on A498 renal it was 20.3%. The growth in the test with CCRF-CEM leukemia is -12.5% (active); in the test with MOLT-4 leukemia, -11.4% (active).

Take `COc1ccc(/C=C/C(=O)c2ccc(N3CCN(C)CC3)cc2)c(C(F)(F)F)c1`: the growth in the test with HCT-15 colon is -68.5% (active); in the test with HT29 colon, -52% (active); in the test on SNB-75 CNS, 97.7%; with SNB-19 CNS, 54.5%; in the test on U251 CNS it was 5.33% (active); with PC-3 prostate, 43.5%. For the same compound, the growth in the test on SK-MEL-5 melanoma was 36.7%; in the test on UACC-62 melanoma, -31.4% (active); in the test on LOX IMVI melanoma it was -86.4% (active); in the test on SK-MEL-28 melanoma, 52%; in the test with SK-MEL-2 melanoma, 94.6%; in the test on EKVX NSCLC it was 49%. Besides, the growth in the test with SN12C renal was 42.5%; in the test with UO-31 renal, 44.2%; in the test with TK-10 renal, 71.7%; in the test on ACHN renal, 55.6%; in the test on CAKI-1 renal it was 41.4%; in the test with A498 renal, 59.5%. The growth with CCRF-CEM leukemia was 27.3%; in the test on MOLT-4 leukemia it was 10.8%.

For `N#Cc1c(-c2ccc(Cl)cc2)cc(-c2ccccc2)nc1OCc1ccccc1`, the growth in the test on HCT-15 colon was 36.1%; in the test with HT29 colon it was 65%; with SNB-75 CNS, 74.7%; with SNB-19 CNS it was 89.8%; in the test on U251 CNS it was 60.2%; in the test with PC-3 prostate, 40.1%. The growth with SK-MEL-5 melanoma was 54%; with UACC-62 melanoma it was 62.3%; with LOX IMVI melanoma, 65.7%; in the test on SK-MEL-28 melanoma it was 86%; in the test on SK-MEL-2 melanoma, 76%; in the test on EKVX NSCLC, 52.6%. Further, the growth in the test with SN12C renal was 87.8%; in the test with UO-31 renal it was 65.6%; with TK-10 renal it was 97.8%; in the test with ACHN renal, 75%; in the test on CAKI-1 renal it was 73.8%; in the test with A498 renal, 118%. Also, the growth was 79.9% with CCRF-CEM leukemia and 47.8% in the test on MOLT-4 leukemia.

Regarding `O=C1Nc2ccc(F)cc2/C1=C/c1cccc(OCc2ccccn2)c1`, the growth in the test on HCT-15 colon is 10.5%; in the test on HT29 colon, 26.2%; in the test with SNB-75 CNS, 116%; in the test with SNB-19 CNS, 52.3%; in the test on U251 CNS it was 7.32% (active); in the test on PC-3 prostate, 36.6%. The growth in the test with SK-MEL-5 melanoma was 31.1%; in the test on UACC-62 melanoma, 26.5%; in the test on LOX IMVI melanoma it was 1.13% (active); with SK-MEL-28 melanoma, 65.3%; in the test with SK-MEL-2 melanoma, 46.6%; in the test on EKVX NSCLC, 28.3%. Besides, the growth was 9.51% (active) in the test with SN12C renal; 34% in the test on UO-31 renal; 80.9% in the test with TK-10 renal; 37.9% with ACHN renal; 17.2% with CAKI-1 renal; 87.3% with A498 renal. The growth was 3.93% (active) with CCRF-CEM leukemia and 12.1% in the test with MOLT-4 leukemia.
